Results from PubChem BioAssay AID720650 (Broad Institute, 2013).
The source made the active and inactive calls. How the calls were made is not given here.

experiment: Biochemical counterscreen for C difficile toxins, absence of UDPG, inhibitor dose response (AID 720650); conditions: series mostly up to 19.5 µM; activity change, negative = inhibition: at the top concentration

Compound	activity change, negative = inhibition	AC50
COc1cccc(-n2c(SCC(=O)N3CCOCC3)nnc2-c2c[nH]c3ccccc23)c1	-10.9% (inactive)	–
CCOC(=O)c1cccc(NC(=O)CCNS(=O)(=O)c2cccc3nonc23)c1	4.43% (inactive)	–
COc1ccc(Br)cc1C(=O)Nc1ccc(O)cc1	–	9.64 µM (active)
COc1ccc2[nH]c3c(=O)n(CCCCC(=O)NCCN4CCCC4)c(=S)[nH]c3c2c1	–	18.5 µM (active)
COc1c2ccc(C(=O)NCCCCc3ccccc3)cc2nn1C	-14% (inactive)	–
Cc1cc(O)ccc1NC(=O)c1ccccc1	–	17.9 µM (active)
O=C1Nc2ccccc2C1c1ncc(C(F)(F)F)cc1Cl (centres undefined)	-15.9% (inactive)	–
Cn1cc(S(=O)(=O)CC(=O)N2CCCc3ccccc32)c2ccccc21	-8.72% (inactive)	–
CN(c1ccccc1)S(=O)(=O)c1cccc(C(=O)NCCc2ccc(O)c(O)c2)c1	1.79% (inactive)	–
O=C(CN1C(=O)CCC1=O)NNc1ccc2ccccc2c1	–	< 0.16 µM (active)
Clc1ccc(-c2nc3ccc(Cl)cn3c2Cc2ccccc2)cc1	-11.8% (inactive)	–
CN(C)CC(=O)N1CC[C@@H]2[C@H]1c1cc(-c3ccccc3)ccc1N(C)[C@H]2CO	–	14.1 µM (active)
COCCN(C(=O)C(C)C)c1nnc(-c2ccc(C(C)(C)C)cc2)s1	5.33% (inactive)	–
O=C(Nc1ccc(O)cc1)/C(=C\c1cccs1)NC(=O)c1ccccc1	–	17.1 µM (active)
Nc1cc(=O)[nH]c(SCC(=O)Nc2ccccc2Sc2ccc(Cl)cc2)n1	-18% (inactive)	–
CCOC(=O)[C@H]1[C@H]2COc3ccc(OC)cc3[C@@H]2N2C(=O)CN(Cc3ccc(Cl)cc3)C(=O)[C@@]12C	-8.66% (inactive)	–
CC(=O)Nc1ccc(S(=O)(=O)N2CCCC(C(=O)O)C2)cc1 (centres undefined)	-9.46% (inactive)	–
O=[N+]([O-])c1cc(Br)ccc1NS(=O)(=O)c1ccccc1	–	> 39 µM (inactive)
CC(C)OC(=O)C(=O)NNc1ccccc1	–	1.35 µM (active)
CC(=O)C[C@H]1c2ccccc2S(=O)(=O)N1C1CCCCC1	2.33% (inactive)	–
CNC(=O)N(O)C1N(/N=C/c2ccc(SC)cc2)C(=S)SC1(C)C (centres undefined)	–	> 39 µM (inactive)
CCN(CCN(C)C)C(=O)C1CCN(S(=O)(=O)c2c(C)noc2/C=C/c2ccccc2F)CC1	-11.6% (inactive)	–
CCSc1nnc(NC(=O)C2CC2c2ccccc2)s1 (centres undefined)	-7.96% (inactive)	–
O=C(Nc1cc(S(=O)(=O)N2CCOCC2)ccc1N1CCOCC1)c1ccccc1Cl	–	> 39 µM (inactive)
